The full ranking holds about 110,000 compounds; the median of “z-score” is about -0.1, and the highest 2% start at about 2. The sample holds the highest values, similar compounds and a random draw of the others, so the mix is not that of the screen. Active and inactive are the calls of the source.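 How the source made its calls: active means z-score in the third read window above 3 or below -3; inactive means the rest.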

The target of this assay is Metabotropic glutamate receptor 8 (Rattus norvegicus) (UniProt P70579). The assay can be described thus: rat mGluR8 modulators via GIRK flux, primary screen, cell-based, thallium flux, HTS (AID 488969). To be noted: HEK293 rat mGluR8, GIRK (G protein-gated inwardly rectifying potassium channel) thallium flux, FluoZin2; at 10 µM; stronger effect = higher value; submaximal glutamate (EC20) added with thallium.
Sequence of Metabotropic glutamate receptor 8 (Rattus norvegicus) (P70579 whole entry, looked up): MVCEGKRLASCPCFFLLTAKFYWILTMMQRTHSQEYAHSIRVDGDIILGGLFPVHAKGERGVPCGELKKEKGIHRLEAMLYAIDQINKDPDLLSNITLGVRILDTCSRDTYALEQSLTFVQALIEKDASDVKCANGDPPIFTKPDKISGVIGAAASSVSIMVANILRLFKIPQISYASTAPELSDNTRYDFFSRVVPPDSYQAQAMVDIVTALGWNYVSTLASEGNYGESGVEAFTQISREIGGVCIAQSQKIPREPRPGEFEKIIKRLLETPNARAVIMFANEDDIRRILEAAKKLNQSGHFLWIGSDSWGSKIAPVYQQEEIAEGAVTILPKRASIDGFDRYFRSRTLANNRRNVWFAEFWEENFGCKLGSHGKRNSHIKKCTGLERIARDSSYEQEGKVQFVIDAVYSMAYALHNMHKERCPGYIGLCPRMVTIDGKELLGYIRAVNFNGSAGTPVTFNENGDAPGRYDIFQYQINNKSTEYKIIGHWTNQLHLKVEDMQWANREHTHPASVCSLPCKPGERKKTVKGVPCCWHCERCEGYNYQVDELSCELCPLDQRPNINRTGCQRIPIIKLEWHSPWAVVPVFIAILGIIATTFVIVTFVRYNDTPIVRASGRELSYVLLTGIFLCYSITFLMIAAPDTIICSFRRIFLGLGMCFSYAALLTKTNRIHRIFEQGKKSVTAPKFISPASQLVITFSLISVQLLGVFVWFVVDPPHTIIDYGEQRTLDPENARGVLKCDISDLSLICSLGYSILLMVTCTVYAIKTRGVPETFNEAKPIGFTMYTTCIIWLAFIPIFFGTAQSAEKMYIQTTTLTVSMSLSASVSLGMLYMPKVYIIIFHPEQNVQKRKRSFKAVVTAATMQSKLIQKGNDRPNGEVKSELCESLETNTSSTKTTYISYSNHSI
Turning to `O=C(Cc1ccccc1)N1CCN(C(=O)c2ccco2)CC1`, the z-score was -0.0691.
`COc1ccc(O)c(/C=N/n2c(-c3ccco3)csc2=Nc2cccnc2)c1` returned a z-score of 0.368.
As for `CCC(C)N=C1SCC(C)(/C=N/O)S1` (stereo not drawn), the z-score was -0.0708.
In turn, `Cn1cc(CN2CCc3ccccc3C2)c2ccccc21` gave a z-score of 0.58.
`O=C(O)c1ccc(CNCc2ccc(Cl)cc2Cl)cc1` gave a z-score of -0.14.
As for `Cc1ccc(C(=O)CC(=O)c2cccc(F)c2)c(O)c1`, the z-score was 8.38 (active).
`CCn1c(COc2ccccc2C)nc2ccccc21` registered a z-score of -1.56.
Take `CC1CC(C)CN(Cc2nc(N)nc(Nc3ccc4ccccc4c3)n2)C1` (stereo not drawn): the z-score is 3.66 (active).
For `CN(C(=O)Nc1ccc(Cl)cc1Cl)[C@H]1c2cc(Br)ccc2OC[C@H]1CO`, the z-score was -0.211.
In the case of `CCN1C(=O)/C(=C\N2CCCc3ccccc32)SC1=S`, the z-score was -0.289.
The molecule `Cc1ccc(-c2cc(-c3ccccc3C)[nH]n2)c(O)c1` displayed a z-score of -0.115.
On to `CC1CCN(C(=O)CSc2nc3ccccc3c(=O)n2Cc2ccc3c(c2)OCO3)CC1`, for which the z-score turned out to be 2.16.
Molecule `C=CCn1c(SCc2c(C)noc2C)nc2sc3c(c2c1=O)CCCCC3` registered a z-score of -0.236.
Turning to `O=C(CSc1cccc2cccc(Cl)c12)NCc1cccs1`, the z-score was 3.5 (active).
For the molecule `c1cnc(N2CCSCC2)nc1`, the z-score was -0.316.
`Cc1csc(NC(=O)CSCC(=O)Nc2ccccc2)n1` showed a z-score of 0.462.
As to `C=CCNc1nc(-c2ccccc2)c(C(=O)OCC)cc1C#N`, the z-score is -0.303.
The figure for `COc1ccc(CNCCC(c2ccc(F)cc2)c2ccc(OC)cc2)cc1` (stereo not drawn) is 3.72 (active); for `N/C(=N\c1nc2c(c(=O)[nH]1)CCC2)Nc1ccccc1` it is 0.214; for `COc1ccc(CCN2C(=O)C(Oc3ccccc3)C2c2ccc3c(c2)OCO3)cc1` (stereo not drawn) it is -0.146.
For `CCOC(=O)C1CCN(S(=O)(=O)c2ccc(OCC(=O)OC)cc2)CC1` the value was 0.845; for `Cc1nc(NC(=S)NC(=O)c2cccs2)sc1C(=O)N(C)C`, -0.329.
In the case of `COC(=O)C(NC(=O)c1ccccc1Cl)(Nc1ncc(S(=O)(=O)c2ccc([N+](=O)[O-])cc2)s1)C(F)(F)F` (stereo not drawn), the z-score is -0.242.
The molecule `CC(Sc1nc(-c2ccccc2)cc(C(F)(F)F)n1)C(=O)N1CCOCC1` (stereo not drawn) came in with a z-score of -0.153.
Turning to `CSc1nc(-c2ccccc2)nc(N)c1C(C)=O`, the z-score is -0.0854.
The molecule `Cc1ccc(-c2csc3ncnc(-n4nnc5ccccc54)c23)cc1C` yielded a z-score of -0.0158.
As for `O=C(Nc1nc(-c2ccccn2)cs1)c1ccc(Br)s1`, the z-score was 12.3 (active).
`Cc1c(N2C(=O)CS/C2=N\N=C\c2ccccc2O)c(=O)n(-c2ccccc2)n1C`: the z-score is 3.28 (active).
The figure for `CC(=O)Nc1ccc(SCC(=O)c2cc(C)n(-c3ccccc3)c2C)cc1` is 0.162; for `Cc1ccc(S(=O)(=O)N2CCCCC2)cc1NC(=O)COC(=O)Cc1ccc(Cl)cc1` it is -0.0868.
`COc1ccc(C(=O)N(C(C)C)C(C)C)c(OC)c1` gave a z-score of 0.14.
Molecule `CCC(c1nnnn1CCOC)N(Cc1ccc(C)cc1)Cc1cc2cc(OC)ccc2[nH]c1=O` (stereo not drawn) gave a z-score of 0.378.
Consider `c1ccc(-c2nnc3ccc(N4CCCC4)nn23)cc1`, for which the z-score was -4.38 (active).
Consider `CC1=C(C(=O)OCC2CCCO2)C(c2ccc(C)o2)C2=C(CC(c3ccc(F)cc3)CC2=O)N1` (stereo not drawn), for which the z-score was -3.31 (active).
Regarding `CCN(CC)CCCNC(=O)c1cc(-c2ccc(Cl)c(Cl)c2)on1`, the z-score is 5.37 (active).
In turn, `COc1ccc(C(CC(=O)O)NC(=O)c2ccccc2)cc1OC` (stereo not drawn) showed a z-score of -0.105.
`CCCCC(=O)Nc1ccc(C(=O)Nc2nc(CC(=O)OCC)cs2)cc1`: the z-score came out at -0.728.
Molecule `Cc1cc(=O)oc2cc(OCC(=O)Nc3nnc(CC(C)C)s3)ccc12` returned a z-score of -0.0633.
For the molecule `Cc1nnc2n(Cc3ccccc3)c(=O)c3c4c(sc3n12)COC(C)(C)C4`, the z-score was found to be 0.198.
In the case of `CCOC(=O)c1c(CSC(=N)N)n(-c2ccc(C)cc2)c2cc(Br)c(OC(C)=O)cc12`, the z-score is 1.29.
`CC1(C)C2CC=C(/C=N/n3cnnc3)C1C2` (stereo not drawn) came in with a z-score of 2.
On to `O=C1CS/C(=N\C(=O)N2c3ccccc3Sc3ccccc32)N1`, for which the z-score is 7.66 (active).
Turning to `O=C(NC(=S)Nc1ccccc1N1CCCC1)c1ccc([N+](=O)[O-])cc1`, the z-score was 14.4 (active).
Consider `O=C(c1ccccc1)n1ccn(-c2ccccc2)c1=S`, for which the z-score worked out at -1.09.
As to `COc1c(C)cccc1C(=O)Nc1cc(-c2nn3c(C)nnc3s2)ccc1C`, the z-score was -1.6.
For `c1ccc(C2CCC(N3CCC(N4CCCCC4)CC3)CC2)cc1` (stereo not drawn) the value was -0.423.
`CC(C)C(=O)Nc1ccc(NC(=O)c2cc3ccccc3o2)cc1` registered a z-score of -0.885.
On to `COc1ccc(N2CCN(C(=S)Nc3cc(C)cc(C)c3)CC2)cc1`, for which the z-score was 0.06.
For the molecule `CC(C)c1ccc(-n2cccc2/C=C2/C(=N)N3C=CSC3=NC2=O)cc1`, the z-score was 2.17.
Consider `CCNC(=O)C1CCCN1S(=O)(=O)c1ccc(C)cc1` (stereo not drawn), for which the z-score is -0.513.
The figure for `O=C(OCc1ccccc1)C1=[N+]([O-])OC(C(=O)OCc2ccccc2)C1c1c[nH]c2ccccc12` (stereo not drawn) is -0.556; for `O=C(Nc1ccc2oc(-c3ccncc3)nc2c1)c1ccccc1F` it is -0.225; for `CCOC(=O)Cc1csc(NC(=O)c2ccc(OC)c(OC)c2)n1` it is 0.0105.
As for `Cc1cccc(NC(=S)N/N=C2/CCCCc3ccccc32)c1`, the z-score was 0.797.
`Cc1cc(C)c(CSc2ncc(-c3ccc([N+](=O)[O-])cc3)[nH]2)c(C)c1` registered a z-score of -0.26.
In turn, `CCOc1ccc(CNC(=O)C2CCCN(S(C)(=O)=O)C2)cc1OC` (stereo not drawn) showed a z-score of 0.258.
As for `O=[N+]([O-])c1ccc(/C=N/NC(=S)Nc2ccccc2F)o1`, the z-score was 6.05 (active).
The molecule `COC(=O)CC(=O)CSc1nc2c(cc1C#N)CCC2` had a z-score of -0.106.
With `CCCS(=O)(=O)N1CCC(C(=O)N2CCCC2)CC1`, the z-score is -1.16.
The figure for `CCc1nc(N)c(C#N)c(-c2cccc3ccccc23)c1C` is 0.197; for `Cn1c(=O)oc2cc(S(=O)(=O)N3CCC(C(=O)NCc4cccs4)CC3)ccc21` it is 0.158.
The figure for `Cn1c(=O)c2cc(S(=O)(=O)N3CCOCC3)ccc2n(C)c1=O` is 0.139; for `CC1Oc2ccccc2N(CC(=O)NCC2CCCO2)C1=O` (stereo not drawn) it is -0.413; for `CCCCOC(=O)n1c(=S)oc2cc(Cl)ccc21` it is -0.00789.
The figure for `CC(C)(C)NC(=O)C(c1ccc(F)cc1)N(Cc1ccco1)C(=O)Cn1nnc(-c2cccs2)n1` (stereo not drawn) is -0.585; for `O=C(N/N=C/c1c[nH]c2ccccc12)C1CC1(c1ccccc1)c1ccccc1` (stereo not drawn) it is -0.618; for `O=C(OCC#CCSc1nnc(-c2ccncc2)o1)c1sc2ccccc2c1Cl` it is 2.87.
Molecule `Clc1ccc(Oc2cnc3ccccc3n2)cc1` returned a z-score of -0.22.
For `Cc1cc(-n2ccc(=O)[nH]c2=O)nc(-c2ccccc2)n1` the value was -0.208; for `O=C(NCc1cccs1)c1cccnc1Cl`, -0.317.
For `CCN(CC)S(=O)(=O)c1cc(NC(=O)Cn2cnc3ccccc3c2=O)ccc1C` the value was 3.32 (active).
Molecule `COc1cc2[nH]c(=O)n(CCC(=O)N3CCC(N4CCCCC4)CC3)c(=O)c2cc1OC` came in with a z-score of 0.8.
In the case of `Cc1cc(Oc2ccc3ccccc3c2)nc(SCC(=O)c2ccccc2)n1`, the z-score was -0.14.
`CCOC(=O)c1c(NC(=O)CCN2C(=O)c3ccccc3C2=O)sc(C(=O)OC(C)C)c1C` displayed a z-score of -0.193.
The figure for `COC(=O)Cc1c(C)nc2nc(-c3ccc(OC)cc3)[nH]n2c1=O` is -0.0668; for `O=C(NCCc1ccc(Cl)cc1)C1CCCN(S(=O)(=O)c2cnc[nH]2)C1` (stereo not drawn) it is 0.0211; for `COCCNC(=O)c1cc(-c2ccc3c(c2)OCO3)on1` it is 0.152.
With `Cc1ccsc1/C=N/Nc1nc(Cl)c(Cl)cc1Cl`, the z-score amounted to 0.292.
Molecule `COc1cccc(NC(=O)N(CCCN2CCOCC2)C(C)c2cc3ccccc3o2)c1` (stereo not drawn) showed a z-score of -2.21.
For `Fc1ccccc1N1CCN(CCCNc2ccc3nncn3n2)CC1`, the z-score is 0.731.
For `N#CCCn1cc(/C=N/O)c(-c2ccccc2)n1` the value was 0.0606.
Regarding `CC1(Br)C2CCCC1C2S(=O)(=O)c1ccccc1` (stereo not drawn), the z-score was -0.376.
For the molecule `O=c1c2ccccc2[nH]c(=S)n1C1CCCCC1`, the z-score is 12.5 (active).
For `COc1ccc(NC(=S)NC(NC(=O)/C=C/c2ccccc2)C(Cl)(Cl)Cl)cc1` (stereo not drawn) the value was 1.83; for `COC(=O)c1cc(Cl)c(NC(=O)/C=C/c2ccc(Cl)cc2)cc1OC`, -0.0302; for `Cc1cccc(NC(=S)NC(=O)c2cc(-c3ccccc3)nc3ccccc23)c1`, 5.14 (active).
Take `COC(=O)c1cc(OC)c(OC)cc1NC(=O)Nc1ccccc1OC`: the z-score turned out to be -0.56.
The figure for `CCC(=O)Oc1ccc(C(=O)Nc2cccc(C(=O)c3ccccc3)c2)cc1` is 0.022; for `Cc1ccc(S(=O)(=O)N2CCCC2C(=O)Nc2cc(C)on2)cc1` (stereo not drawn) it is 0.4; for `Cc1sc2nc(C3CC3)nc(SCC(=O)N3CC(=O)Nc4ccccc43)c2c1C` it is 3.69 (active).
With `O=C(Nc1nc(-c2ccccn2)cs1)C1CC1`, the z-score was 0.0299.
The figure for `O=C(NCc1nnc(SCC(=O)N2CCCCCC2)o1)c1ccco1` is -0.474.
With `Cc1ccc(C(=O)OCC(=O)Nc2sccc2C(N)=O)cc1NC(=O)c1ccco1`, the z-score stood at -0.747.
Take `CCOC(=O)c1cn2nc(-c3ccc(OCC)cc3)cc2nc1C1CCN(C(=O)OC(C)(C)C)CC1`: the z-score was -0.13.
As for `Cc1ccc(C2C3=C(NCCN=C3c3ccccc3)C(=O)N2c2ccccc2)cc1` (stereo not drawn), the z-score was 3.18 (active).
With `O=C(CSc1nnnn1-c1ccccc1)N1CCCc2ccccc21`, the z-score was -0.861.
With `CCCCOc1ccc(-c2nc(=S)[nH][nH]2)cc1`, the z-score came out at 0.294.
As to `Cc1cc2nc3c(nc2cc1C)C1(C(=O)N(C)C)CCC3(C)C1(C)C` (stereo not drawn), the z-score is -0.192.
With `O=C(NCCSc1c[nH]c2ccccc12)c1ccc(Br)o1`, the z-score is -0.00412.
As to `COC(=O)c1ccccc1NC(=S)N(Cc1ccc2c(c1)OCO2)Cc1cc2ccc(C)cc2[nH]c1=O`, the z-score was determined as 0.26.
As for `Cc1ccc(OCC(=O)NC(=S)Nc2cccc(NC(=O)c3ccc(Cl)cc3Cl)c2)cc1`, the z-score came out at 0.148.
For `CCc1nnc(N/N=C/c2ccc(N3CCC(C)CC3)c([N+](=O)[O-])c2)n1N` the value was -0.0832; for `Cc1csc(SCC(=O)NCc2cccs2)n1`, 0.824; for `O=C(CSc1cccc2cccnc12)OCC(=O)c1ccccc1`, 0.45.
Consider `Cc1cc(C)nc(N2CCCC(C(=O)NCC(c3ccccc3)c3ccccc3)C2)n1` (stereo not drawn), for which the z-score is 0.0177.
As to `Cc1oc2c(C)c3oc(=O)c4c(c3cc2c1C)CCC4`, the z-score was -0.532.
In the case of `C=CCn1c(SCN2C(=O)c3ccccc3C2=O)nc2ccc(Cl)cc2c1=O`, the z-score is 12.6 (active).
On to `O=C(c1cc(-c2ccc(Cl)cc2Cl)on1)N1CCN(C(=O)c2ccco2)CC1`, for which the z-score was 0.486.
